Test results published in PubChem BioAssay AID1159580 (chemical genetic matrix, 2015).
Several values for one entry are separate records, joined by “and”; a condition that tells them apart may be missing. Equal entries are not always repeated. The whole screen tested about 5,500 compounds, of which about 2,000 (36%) were called active. Inconclusive results (about 18%) are left out. No stated cut-off is given here; in the data, active means normalized growth mostly below about 0.91 (no sharp cut-off); inconclusive means no clear call, values can overlap the other calls; inactive means mostly above about 0.92. The list shows a part of the results. More than one record can exist for a structure, and the calls need not agree.

Test: chemical genetic growth profiling, strain panel (AID 1159580);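 further: tested at 20 µM; growth read once vehicle control cultures reached saturation at 30 °C; 1 = growth at the plate median or of vehicle wells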
Settings: S. cerevisiae deletion strains, growth OD

Measured: normalized growth

O=C(O)c1ccccc1Nc1cccc(C(F)(F)F)c1
inactive: locus YBR023C, strain chs3, stronger effect = lower value 0.924 | locus YBR229C, strain ROT2, stronger effect = lower value 0.983 | locus YCL029C, strain bik1, stronger effect = lower value 0.999 | locus YDL101C, strain DUN1, stronger effect = lower value 0.972 | locus YDL185W, strain tfp1, stronger effect = lower value 0.979 | locus YDL192W, strain arf1, stronger effect = lower value 0.974 | locus YDR101C, strain arx1, stronger effect = lower value 0.984 | locus YDR150W, strain NUM1, stronger effect = lower value 0.996 | locus YDR162C, strain NBP2, stronger effect = lower value 0.852 | locus YDR195W, strain ref2 0.998 | locus YDR318W, strain mcm21, stronger effect = lower value 0.959 | locus YDR388W, stronger effect = lower value 0.975 | locus YEL061C, strain CIN8, stronger effect = lower value 0.952 | locus YER110C, stronger effect = lower value 1.01 | locus YGL078C, strain dbp3, stronger effect = lower value 0.979 | locus YGL086W, strain mad1, stronger effect = lower value 0.96 | locus YGL248W, strain PDE1, stronger effect = lower value 0.92 | locus YGR135W, strain pre9, stronger effect = lower value 0.895 | locus YHR013C, strain ard1, stronger effect = lower value 0.988 | locus YHR079C, strain IRE1 (second series), stronger effect = lower value 0.988 | locus YHR094C, strain hxt1, stronger effect = lower value 1 | locus YHR200W, strain rpn10, stronger effect = lower value 0.95 | locus YIL073C, strain SPO22, stronger effect = lower value 0.858 | locus YIL125W, strain kgd1, stronger effect = lower value 0.981 | locus YIR030C, strain dcg1, stronger effect = lower value 0.965 | locus YJL134W, strain LCB3, stronger effect = lower value 0.994 | locus YJL168C, strain set2, stronger effect = lower value 0.99 | locus YJL187C, strain SWE1 (second series), stronger effect = lower value 0.941 | locus YJR075W, strain HOC1, stronger effect = lower value 0.93 | locus YKL009W, strain mrt4, stronger effect = lower value 0.896 | locus YKL068W, stronger effect = lower value 0.99 | locus YKL085W, strain MDH1 (second series), stronger effect = lower value 0.957 | locus YKL085W, strain MDH1, stronger effect = lower value 0.957 | locus YKL190W, strain CNB1, stronger effect = lower value 0.962 | locus YLR039C, strain RIC1, stronger effect = lower value 0.808 | locus YLR058C, strain SHM2, stronger effect = lower value 0.951 | locus YLR102C, strain apc9, stronger effect = lower value 0.982 | locus YLR262C, strain YPT6, stronger effect = lower value 0.821 | locus YLR268W, strain sec22, stronger effect = lower value 0.914 | locus YLR357W, strain rsc2, stronger effect = lower value 0.873 | locus YLR371W, strain rom2, stronger effect = lower value 0.987 | locus YML016C, strain PPZ1, stronger effect = lower value 0.991 | locus YML032C, strain rad52, stronger effect = lower value 0.933 | locus YML124C, strain tub3, stronger effect = lower value 0.97 | locus YMR078C, strain ctf18, stronger effect = lower value 0.98 | locus YMR223W, strain ubp8, stronger effect = lower value 0.945 | locus YMR307W, strain GAS1, stronger effect = lower value 0.842 | locus YNL067W, strain RPL9B, stronger effect = lower value 0.967 | locus YNL128W, strain TEP1, stronger effect = lower value 1.01 | locus YNL153C, strain GIM3, stronger effect = lower value 0.937 | locus YNL248C, strain rpa49, stronger effect = lower value 0.921 | locus YNL250W, strain rad50, stronger effect = lower value 0.994 | locus YNL271C, strain bni1, stronger effect = lower value 0.982 | locus YNL298W, strain CLA4, stronger effect = lower value 0.928 | locus YNR052C, strain pop2, stronger effect = lower value 0.993 | locus YOL012C, strain htz1 0.909 | locus YOL147C, strain pex11, stronger effect = lower value 0.975 | locus YOR061W, strain CKA2, stronger effect = lower value 0.947 | locus YOR069W, strain VPS5, stronger effect = lower value 0.991 | locus YOR136W, strain idh2, stronger effect = lower value 0.983 | locus YOR144C, strain elg1, stronger effect = lower value 0.978 | locus YOR316C, strain cot1, stronger effect = lower value 0.988 | locus YPL106C, strain sse1, stronger effect = lower value 0.968 | locus YPR119W, strain clb2, stronger effect = lower value 0.988 | locus YPR141C, strain kar3, stronger effect = lower value 0.99 | locus YPR163C, strain tif3, stronger effect = lower value 0.952 | locus YPR167C, strain met16, stronger effect = lower value 0.944 | strain wtn01, stronger effect = lower value 0.954
0.119 (active) and 0.83 (inactive): locus YJL095W, strain BCK1, stronger effect = lower value
0.134 (active) and 0.985 (inactive): locus YHR030C, strain SLT2, stronger effect = lower value
active: locus YAL013W, strain DEP1, stronger effect = lower value 0.857 | locus YAL021C, strain ccr4, stronger effect = lower value 0.847 | locus YAL026C, strain drs2, stronger effect = lower value 0.837 | locus YAL030W, strain snc1, stronger effect = lower value 0.817 | locus YBL061C, strain skt5, stronger effect = lower value 0.845 | locus YBR009C, strain hhf1, stronger effect = lower value 0.848 | locus YBR021W, strain FUR4, stronger effect = lower value 0.764 | locus YBR171W, strain sec66, stronger effect = lower value 0.69 | locus YBR231C, strain swc5, stronger effect = lower value 0.827 | locus YBR279W, strain paf1, stronger effect = lower value 0.859 | locus YCL011C, strain gbp2, stronger effect = lower value 0.86 | locus YCL016C, strain dcc1, stronger effect = lower value 0.87 | locus YCL069W, strain vba3, stronger effect = lower value 0.834 | locus YCR088W, strain abp1, stronger effect = lower value 0.793 | locus YDL005C, strain med2, stronger effect = lower value 0.882 | locus YDL035C, strain GPR1, stronger effect = lower value 0.844 | locus YDL040C, strain nat1, stronger effect = lower value 0.852 | locus YDL074C, strain BRE1, stronger effect = lower value 0.768 | locus YDR001C, strain nth1, stronger effect = lower value 0.805 | locus YDR069C, strain doa4, stronger effect = lower value 0.896 | locus YDR137W, strain rgp1, stronger effect = lower value 0.623 | locus YDR159W, strain sac3, stronger effect = lower value 0.661 | locus YDR297W, strain sur2, stronger effect = lower value 0.849 | locus YDR334W, strain swr1, stronger effect = lower value 0.788 | locus YDR335W, strain msn5, stronger effect = lower value 0.849 | locus YDR392W, strain spt3, stronger effect = lower value 0.721 | locus YDR502C, strain sam2, stronger effect = lower value 0.915 | locus YEL003W, strain gim4, stronger effect = lower value 0.842 | locus YEL037C, strain rad23, stronger effect = lower value 0.831 | locus YEL061C, strain CIN8 (second series), stronger effect = lower value 0.815 | locus YER015W, strain faa2, stronger effect = lower value 0.869 | locus YER016W, strain bim1, stronger effect = lower value 0.837 | locus YER111C, strain swi4, stronger effect = lower value 0.829 | locus YER155C, strain BEM2 (second series), stronger effect = lower value 0.763 | locus YER155C, strain BEM2, stronger effect = lower value 0.914 | locus YER167W, strain BCK2, stronger effect = lower value 0.833 | locus YFR010W, strain ubp6, stronger effect = lower value 0.858 | locus YGL167C, strain pmr1, stronger effect = lower value 0.751 | locus YGL173C, strain kem1, stronger effect = lower value 0.843 | locus YGL227W, strain vid30, stronger effect = lower value 0.812 | locus YGL240W, strain doc1, stronger effect = lower value 0.853 | locus YGL253W, strain hxk2, stronger effect = lower value 0.811 | locus YGR229C, strain SMI1, stronger effect = lower value 0.727 | locus YGR252W, strain gcn5, stronger effect = lower value 0.645 | locus YHR027C, strain rpn1, stronger effect = lower value 0.862 | locus YHR079C, strain IRE1, stronger effect = lower value 0.126 | locus YHR129C, strain ARP1, stronger effect = lower value 0.918 | locus YHR142W, strain chs7, stronger effect = lower value 0.775 | locus YIL066C, strain RNR3, stronger effect = lower value 0.824 | locus YJL092W, strain hpr5, stronger effect = lower value 0.801 | locus YJL095W, strain BCK1 (second series), stronger effect = lower value 0.848 | locus YJL115W, strain asf1, stronger effect = lower value 0.843 | locus YJL129C, strain trk1, stronger effect = lower value 0.565 | locus YJL154C, strain vps35, stronger effect = lower value 0.792 | locus YJL164C, strain tpk1, stronger effect = lower value 0.873 | locus YJL166W, strain qcr8, stronger effect = lower value 0.853 | locus YJL187C, strain SWE1, stronger effect = lower value 0.833 | locus YJR043C, strain POL32, stronger effect = lower value 0.775 | locus YJR066W, strain TOR1, stronger effect = lower value 0.00921 | locus YKL160W, strain elf1, stronger effect = lower value 0.835 | locus YKR001C, strain vps1, stronger effect = lower value 0.85 | locus YKR026C, strain gcn3, stronger effect = lower value 0.79 | locus YKR091W, strain srl3, stronger effect = lower value 0.826 | locus YLL001W, strain dnm1, stronger effect = lower value 0.833 | locus YLL026W, stronger effect = lower value 0.829 | locus YLL041C, strain sdh2, stronger effect = lower value 0.803 | locus YLR027C, strain aat2, stronger effect = lower value 0.865 | locus YLR113W, strain HOG1, stronger effect = lower value 0.137 | locus YLR221C, strain rsa3, stronger effect = lower value 0.838 | locus YLR258W, strain gsy2, stronger effect = lower value 0.83 | locus YLR262C, strain YPT6 (second series), stronger effect = lower value 0.634 | locus YLR320W, strain mms22, stronger effect = lower value 0.833 | locus YLR330W, strain CHS5, stronger effect = lower value 0.883 | locus YLR342W, strain FKS1 (second series), stronger effect = lower value 0.713 | locus YLR342W, strain FKS1, stronger effect = lower value 0.831 | locus YLR370C, strain arc18, stronger effect = lower value 0.808 | locus YLR384C, strain iki3, stronger effect = lower value 0.818 | locus YLR418C, strain cdc73, stronger effect = lower value 0.729 | locus YML120C, strain ndi1, stronger effect = lower value 0.842 | locus YMR058W, strain fet3, stronger effect = lower value 0.824 | locus YMR125W, strain sto1, stronger effect = lower value 0.835 | locus YMR129W, stronger effect = lower value 0.812 | locus YMR205C, strain PFK2, stronger effect = lower value 0.81 | locus YMR231W, strain pep5, stronger effect = lower value 0.817 | locus YNL071W, strain lat1, stronger effect = lower value 0.849 | locus YNL183C, strain NPR1, stronger effect = lower value 0.0159 | locus YNL209W, strain ssb2, stronger effect = lower value 0.862 | locus YNL233W, strain BNI4, stronger effect = lower value 0.852 | locus YNL307C, strain MCK1, stronger effect = lower value 0.695 | locus YNL322C, strain KRE1 (second series), stronger effect = lower value 0.801 | locus YNR049C, strain mso1, stronger effect = lower value 0.813 | locus YOR001W, strain rrp6, stronger effect = lower value 0.872 | locus YOR070C, strain gyp1, stronger effect = lower value 0.848 | locus YOR080W, strain dia2, stronger effect = lower value 0.847 | locus YOR083W, strain WHI5, stronger effect = lower value 0.834 | locus YOR106W, strain vam3, stronger effect = lower value 0.821 | locus YOR184W, strain ser1, stronger effect = lower value 0.819 | locus YOR231W, strain MKK1, stronger effect = lower value 0.105 | locus YOR265W, strain rbl2, stronger effect = lower value 0.843 | locus YOR270C, strain vph1, stronger effect = lower value 0.674 | locus YOR290C, strain snf2, stronger effect = lower value 0.852 | locus YPL051W, strain arl3, stronger effect = lower value 0.831 | locus YPL078C, strain atp4, stronger effect = lower value 0.807 | locus YPL240C, strain hsp82, stronger effect = lower value 0.836 | locus YPL256C, strain CLN2, stronger effect = lower value 0.116
